Source: PubChem BioAssay (NCI)
Values joined by “and” are separate entries in the source; they are usually repeats but may differ in a detail not shown here. Equal values may be shown once. The panel holds about 79,000 compounds, 15% with a hit somewhere; the sample as a whole holds those more often. Unmarked numbers belong to inactive results. Active and inactive are the calls of the source. Rule as the data show it: active = growth inhibition above about 70%; inactive = the rest.

What was measured:
[1] = NCI Yeast Anticancer Drug Screen. Data for the rad50 strain (AID 155);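 also: 0% = growth of vehicle-only cultures of the same strain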; settings: S. cerevisiae rad50 strain growth inhibition, active compounds read high; at 50.0 µM unless noted
Outline: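 A DNA repair-deficient yeast mutant serves as the test organism; compound-induced growth inhibition is calculated against vehicle-treated cells.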

[2] = NCI Yeast Anticancer Drug Screen. Data for the mec2-1 strain (AID 157); settings: S. cerevisiae mec2-1 strain, active compounds read high; at 50.0 µM unless noted
Outline: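 Cells of the genetically defined mec2-1 yeast strain are incubated with test compound. Inhibition of growth is calculated against vehicle-treated controls.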

[3] = NCI Yeast Anticancer Drug Screen. Data for the sgs1 mgt1 strain (AID 161);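 also: 0% = growth of cultures given vehicle only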; settings: S. cerevisiae sgs1 mgt1 strain, active compounds read high; at 50.0 µM unless noted
Outline: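 Mutant yeast exposed to compound; growth scored against vehicle-only wells.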

[4] = NCI Yeast Anticancer Drug Screen. Data for the cln2 rad14 strain (AID 165);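 also: 0% = growth equal to vehicle treated cultures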; settings: S. cerevisiae cln2 rad14 strain, active compounds read high; at 50.0 µM unless noted
Outline: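 The screen exposed genetically defined yeast (cln2 rad14) to test compounds and scored growth inhibition relative to vehicle-treated controls.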

[5] = NCI Yeast Anticancer Drug Screen. Data for the bub3 strain (AID 167); settings: S. cerevisiae bub3 mutant strain, active compounds read high; at 50.0 µM unless noted
Outline: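 Inhibition values come from growth of compound-treated mutant yeast normalised to vehicle-treated controls.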

[6] = NCI Yeast Anticancer Drug Screen. Data for the mlh1 rad18 strain (AID 175); settings: S. cerevisiae mlh1 rad18 strain growth inhibition, active compounds read high; at 50.0 µM unless noted
Outline: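 Compound-treated yeast growth, normalised to vehicle controls. Strain bears defined DNA repair mutations.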

Row | Structure (SMILES) | growth inhibition [1] | growth inhibition [2] | growth inhibition [3] | growth inhibition [4] | growth inhibition [5] | growth inhibition [6]
1 | CCC1(C)OCCO1 | 0.5% | -13.5% | -12.1% | -29.9% | 1.05% | 2.2%
2 | COC(=O)C(C(=O)OC)C1CCCC(=O)C1 (centres undefined) | -2.3% | -10% | -10.6% | -6.7% | -24.7% | 13.8%
3 | CC(=O)c1cccc(NC(=O)Oc2cc(=O)oc3ccccc23)c1 | 5.75% | 19.3% | 12.4% | -4.6% | 38.2% | 29.5%
4 | C=CCCCC12CCCc3cccc(c31)NC2=O (centres undefined) | 48.7% | 17.4% | 24.8% | 48% | 46.5% | 34.6%
5 | O=C1NC(Cc2ccccc2)C(=O)NC1Cc1ccccc1 (centres undefined) | 2.35% | -6.7% | 7.7% | -22.8% | -4.95% | -1.35%
6 | O=C(/C=C\c1ccc(Cl)c(Cl)c1)c1ccc(Cl)cc1Cl | 36.1% | 9.35% | -4.6% | 1.65% | 22.1% | 0.7%
7 | CC1=Cc2cccc(C)c2C(=O)C1=O | 93.6% (active) | 95.2% (active) | 94.5% (active) | 92.8% (active) | 93.8% (active) | 93.2% (active)
8 | Cc1ccc(C2SC(N)=Nc3c2c(C)nn3C(=O)c2ccc(Cl)cc2)cc1 (centres undefined) | -36.1% | -42% | -16.4% | -33.5% | -27.6% | -24.9%
9 | Nc1nc(Cl)cc(NCCCCCCCCNc2cc(Cl)nc(N)n2)n1 | -2.3% | -1.65% | -7.35% | -7.8% | -3.95% | -3.55%
10 | C=C(C#N)CSc1c(Cl)c(Cl)c(Cl)c(Cl)c1Cl | 34.5% | 13% | 9.2% | 17.7% | 16.8% | 62.6%
11 | CC(=O)COC(=O)c1ccccc1 | 32.1% | 3.5% | 28.7% | 0% | 10.2% | 26.2%
12 | O=C1OC(C(O)C(O)CO)C(O)C1O (centres undefined) | 8.2% and -17.4% | 7.7% and -27.4% | 1.35% and -34.2% | -16.9% and -32.7% | 14.4% and -0.9% | -23.7% and -1.8%
13 | N#CNc1nc(N)c(-c2ccc(Cl)cc2)c(C(=O)Nc2nccs2)n1 | -8.85% | -10.9% | 3.25% | 1.5% | -7.75% | -12.6%
14 | CCCCCCCCCCCCCCCCNC(=O)C(=O)/C=C(\O)c1ccc(C)cc1 | 1.15% | -24.4% | 18.8% | -44.5% | 0.6% | 1.4%
15 | Cc1ccc(C2=CC=C(c3ccccc3)C2)cc1 | -22.1% | 5.8% | -24.1% | 58.6% | 4.4% | 36.6%
16 | COc1ccc(CC(C)NN)cc1 (centres undefined) | 93% (active) | 56.7% | 50.2% | 95.7% (active) | 99.2% (active) | 98.5% (active)
17 | O=C(O)c1ccc(NCn2c(=S)sc3ccccc32)cc1 | 6.45% | 3% | 52% | 26.9% | 11.8% | 11.1%
18 | COc1cccc(N(CN2CC=CC2=O)C(C)=O)c1 | -1.65% | 6.3% | 10.6% | 18.6% | -16.8% | -44.3%
19 | COC(OC)C(C)=O | -13.1% | -19.8% | -18.9% | -16.9% | -15.5% | 5.35%
20 | CC1(C)CC2(Nc3ccccc3N2)C2=C(O1)C(=O)OC2 | 9.45% | -8.25% | -18.7% | -1.3% | -6.15% | -10.6%

Row | Structure (SMILES) | growth inhibition [1] | growth inhibition [2] | growth inhibition [3] | growth inhibition [4] | growth inhibition [5] | growth inhibition [6]
21 | OC1(C2NCCc3ccccc32)CCN(CCc2ccccc2)CC1 (centres undefined) | 21.8% | 10.7% | 25.5% | 20.2% | 2.95% | 8.9%
22 | CCOC(=O)c1[nH]c(=O)[nH]c(=O)c1[N+](=O)[O-] | 0.4% | -3.75% | 7.15% | 3.4% | -11.9% | -2.3%
23 | CN(C)/C=N/n1c2ccccc2c2ccccc21 | -1.7% | -6.8% | 0% | -7.55% | 23.6% | 14.8%
24 | O=C(CCCl)Nc1ccc(C(=O)CCc2cccc(NC(=O)CCCl)c2)cc1 | 28.9% | 2.65% | 7.75% | 22.5% | -0.65% | 6.3%
25 | O=C(Cc1cccnc1)c1cccnc1 | -52.3% | -18.9% | -8.15% | -11.9% | -15% | -7.55%
26 | COc1nc2nccnc2c(=O)n1C | -18.2% | -4.65% | -16.5% | 14.4% | -7.55% | -3.3%
27 | O=C(/C=C/c1ccc(OCC(=O)N2CCN(c3ccccc3)CC2)cc1)c1ccccc1 | 13% | 16% | 35.6% | -5.95% | 16.7% | 10.7%
28 | CCN(CC)c1nc(Cl)nc(Nc2ccc3cc(-c4ccccc4)c(=O)oc3c2)n1 | -9.15% | -24.9% | -8.1% | 8.05% | -12.7% | -7.25%
29 | NC(=O)C1CC1 | -9.4% | 2.25% | -9.7% | -7.7% | 9.25% | -4%
30 | O=C(CCN1C(=O)c2ccccc2C1=O)Nc1c(I)cc(I)c(C(=O)O)c1I | -4.6% | -11.7% | -20.6% | -20.2% | 8.65% | 6.8%
31 | Cc1ccc(S(=O)(=O)NC(=O)NNc2ccc(F)cc2)cc1 | 2.5% | 2.15% | 1.65% | 17.9% | -12.1% | 42.5%
32 | OCCN1CCCCCCC1 | -2% and 0.2% | -6.15% and -3.8% | -4.6% and 0.65% | -0.45% and 5.6% | -6.3% and 10.1% | -7.5% and -0.3%
33 | CN(C(=O)c1cccc([N+](=O)[O-])c1)C1CCCCC1 | 2.6% | 34.5% | 32.6% | -4.7% | 22.4% | 14.2%
34 | CC(C)CCOC=O | 38.1% | 28.4% | 22.8% | 21.6% | 24.9% | 30.5%
35 | CCOC(=O)c1ccc(NC(=O)Nc2ccc(F)cc2)cc1 | 3.5% | -0.5% | 1% | 12.5% | 32.5% | 5.55%
36 | CCOC(=O)C(CCc1ccccc1)(NC(C)=O)C(=O)OCC | 10.4% | -7.8% | 12.3% | -4.65% | 14.3% | -10%
37 | OC(c1ccc(Cl)cc1)c1ccccn1 (centres undefined) | 1.7% | -9% | -7.3% | -17% | -18.9% | -8.75%
38 | O=C(c1ccccc1)c1ccc2ccccc2c1 | 24.8% | 13% | 0.65% | -13.2% | 14.9% | 28.3%
39 | CC(=C(C#N)C#N)c1csc2ccccc12 | 9.1% | 14.8% | -4.35% | -34.5% | -14.8% | 21.9%
